Bioassay records as filed in PubChem BioAssay.
Tb PYK inh: inhibitors of Trypanosoma brucei pyruvate kinase; Q57TT1; TbPYK enzyme, Kinase-Glo Plus ATP luminescence, 45 min; Potency, µM (doses to about 76.8 µM), usual class: inhibitors; 410,000 tested, 0.12% active; note: nearly all actives have a fitted effect of over 50% in size
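Screened from lowest to highest concentration, compounds were pinned into TbPYK/substrate mixtures, and ADP (130 uM final) was added. Plates sat at room temperature for 45 min prior to Kinase-Glo Plus detection by luminescence.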
NS1 function inh: influenza NS1 inhibition; 270,000 tested, 0.4% active; AID 2326; Potency, µM (series often up to 46.1 µM); calls by dose curve; note: actives are rising curves; nearly all actives have a fitted effect of over 50% in size
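In this qHTS, NS1 from influenza A is expressed in budding yeast, where it slows growth. Cells are switched from glucose to 2% galactose medium (pH 6.0, -URA), treated with compound, and growth recovery is read at OD600.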
RE007 growth inh: less growth of the S. pombe RE007 Vpr strain | Potency, µM (top dose mostly 92.2 µM), most hits filed as inhibitors | AID 651644 | S. pombe RE007 Vpr strain, BacTiter-Glo ATP luminescence, 24 h | 360,000 tested, 0.21% active; active = well fitted falling curve with a large enough effect; inconclusive = small, poorly fitted or top-dose-only effect; inactive = no such curve, though single readings can be large or run the other way; note: nearly all actives have a fitted effect of over 50% in size
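Fission yeast RE007 carrying one integrated HIV-1 vpr copy, seeded at OD 0.01 in PMG+AL medium with 23 nL pinned compound. Grown 24 h at 30 degrees; viability read by BacTiter-Glo luminescence after 5 min.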
LmPK inhibitor: blocks Leishmania mexicana pyruvate kinase activity; Q27686; purified LmPK, Kinase-Glo ATP luminescence, 1 h; Potency, µM (series often up to 57.5 µM), usual class: inhibitors; 290,000 tested, 0.37% active; AID 1721
Target sequence (Q27686 whole entry, looked up): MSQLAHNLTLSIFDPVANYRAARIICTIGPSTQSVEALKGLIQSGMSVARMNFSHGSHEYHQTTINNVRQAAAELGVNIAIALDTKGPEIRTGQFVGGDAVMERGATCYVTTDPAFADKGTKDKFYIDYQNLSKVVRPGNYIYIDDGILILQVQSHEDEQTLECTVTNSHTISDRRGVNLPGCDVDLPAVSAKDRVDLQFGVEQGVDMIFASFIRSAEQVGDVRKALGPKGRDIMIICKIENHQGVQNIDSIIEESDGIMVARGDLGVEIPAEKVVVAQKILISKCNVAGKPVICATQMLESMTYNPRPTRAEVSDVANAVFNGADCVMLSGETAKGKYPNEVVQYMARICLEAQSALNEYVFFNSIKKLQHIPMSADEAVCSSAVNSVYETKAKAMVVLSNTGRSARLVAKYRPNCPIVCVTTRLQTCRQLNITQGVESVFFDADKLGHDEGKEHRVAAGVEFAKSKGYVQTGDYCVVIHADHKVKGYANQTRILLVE
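In 50 mM imidazole pH 7.2 with 7 mM MgCl2, LmPK (0.1 nM) turned over PEP (0.5 mM) and ADP (0.1 mM) for 1 h at room temperature. Luciferase read-out of ATP.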
Of the large screens only hits and unclear results are named; the others gave an inactive call. Rows were chosen to be rich in hits. Some 0.77% of all compounds tested hit in one or more screens of this group. Unless noted, calls come from the whole dose curve; as a rule, active = well fitted curve in the direction sought with a large enough effect; inconclusive = small, poorly fitted or top-dose-only effect, or another doubt; inactive = no such curve, though single readings can be large; an effect the other way counts as inactive or inconclusive.

Fc1ccc(-c2nnc(NC3=NCCCCC3)o2)cc1	Tb PYK inh inconclusive, RE007 growth inh inconclusive, LmPK inhibitor 16µM
Cc1ccc(N2C(=O)C3C4C=CC(CNC(=S)N5CCN(c6ccccn6)CC5)(O4)C3C2=O)cc1 (stereo unspecified)	RE007 growth inh 4µM (no result: NS1 function inh)
O=C(O/N=C1/CCCc2occc21)c1ccccc1	LmPK inhibitor 13µM
S=c1[nH]nc([C@@H]2C[C@H]2c2ccccc2)n1-c1ccccc1Cl	Tb PYK inh 5µM, LmPK inhibitor 13µM
Cc1ccc(N2C(=O)N(CC(=O)Nc3cccc(Cl)c3)C(=O)C2C)cc1 (stereo unspecified)	none (no result: NS1 function inh, LmPK inhibitor)
Cn1cnc([N+](=O)[O-])c1[Se]c1nc(N)nc2c1ncn2[C@@H]1O[C@@H](CO)[C@H](O)[C@@H]1O	none (no result: Tb PYK inh, RE007 growth inh, LmPK inhibitor)
COc1ccc(-c2nc3c(c4c2C[C@H](c2ccccc2)OC4)CN(S(=O)(=O)c2ccc4c(c2)OCCN4C)CC3)c(C)c1	none (no result: Tb PYK inh, NS1 function inh, RE007 growth inh)
Cc1cccc(C)c1OCC(O)Cn1c2ccccc2c2ccccc21 (stereo unspecified)	RE007 growth inh 35µM
NC(Cc1ccc(Oc2cc(I)c(O)c(I)c2)c(I)c1)C(=O)O (stereo unspecified)	none (no result: NS1 function inh, RE007 growth inh, LmPK inhibitor)
CCCCNC(=O)C1=C(N)C(C(=O)Nc2ccc(C)c(S(=O)(=O)N3CCCCC3)c2)SC1=Nc1ccc(C)cc1C (stereo unspecified)	NS1 function inh inconclusive
CN=c1nc(-c2ccccc2)n(-c2ccccc2)s1	Tb PYK inh 7.9µM (no result: LmPK inhibitor)
Cn1c(CCC(=O)OCC(=O)NCc2ccc3c(c2)OCO3)nc(=O)c2ccccc21	none (no result: NS1 function inh)
CC1(C)O[C@@H]2[C@H](O1)[C@@H](COS(=O)(=O)O)O[C@H]2n1c(=S)[nH]c2c(=O)[nH]c(N)nc21	Tb PYK inh 35µM (no result: NS1 function inh, LmPK inhibitor)
CC(C)(C)C(=O)NCC12C=CC(O1)C1C(=O)N(c3ccccc3)C(=O)C12 (stereo unspecified)	Tb PYK inh inconclusive, RE007 growth inh 8.9µM
Cc1ccc(N2C(=O)C3C4C=CC(CNC(=S)Nc5ccc(F)cc5)(O4)C3C2=O)cc1 (stereo unspecified)	RE007 growth inh 10µM
Cc1ccc(N2C(=O)C3C4C=CC(CNC(=S)Nc5cccc(Cl)c5)(O4)C3C2=O)cc1 (stereo unspecified)	RE007 growth inh 10µM
COCCN=c1scc(-c2ccc3c(c2)NC(=O)CO3)n1/N=C(\C)c1ccc(O)cc1	none
O=C(Nc1cc(Cl)ccc1Cl)C1(c2cccs2)CCOCC1	none (no result: NS1 function inh, RE007 growth inh, LmPK inhibitor)
Cc1ccc(OCc2n[nH]c(=S)n2C2CCCCC2)cc1	Tb PYK inh inconclusive, LmPK inhibitor 8.9µM
COc1ccc2c(c1)Cc1cc(N=[N+]([O-])c3ccc4c(c3)Cc3cc(OC)ccc3-4)ccc1-2	none (no result: Tb PYK inh, RE007 growth inh, LmPK inhibitor)
Cc1ccc(S(=O)(=O)O[C@H]2CC(C(C)(C)C)CC[C@@H]2c2ccccc2)cc1 (stereo partly specified)	none (no result: Tb PYK inh, RE007 growth inh, LmPK inhibitor)
CCn1c(=O)c2sccc2n2c(CCC(=O)Nc3ccc(F)cc3)nnc12	none (no result: NS1 function inh, RE007 growth inh, LmPK inhibitor)
Cc1ccc(N2C(=O)C3C4C=CC(CNC(=S)Nc5ccc(Cl)cc5)(O4)C3C2=O)cc1 (stereo unspecified)	RE007 growth inh 22µM
COc1cc(NS(=O)(=O)c2ccc(Nc3nc(-c4ccccn4)cs3)cc2)nc(OC)n1	none
Cc1ccc(OCC(O)Cn2c3ccccc3c3ccccc32)cc1 (stereo unspecified)	RE007 growth inh inconclusive
COC(=O)CC[C@H](N)C(=O)O	none (no result: NS1 function inh, RE007 growth inh, LmPK inhibitor)
O=C(c1ccc(F)cc1)N1CCN(c2ccc([N+](=O)[O-])c(N3CCCCC3)c2)CC1	none
Nc1nc(SCC(=O)Nc2ccc(C(F)(F)F)cc2)[nH]c(=O)c1NC(=O)c1ccc(F)c(F)c1	none
COC(=O)C(NC(C)=O)(Nc1nc2ccc(S(C)(=O)=O)cc2s1)C(F)(F)F (stereo unspecified)	none
COc1cc(SSc2cc(OC)cc([N+](=O)[O-])c2N)c(N)c([N+](=O)[O-])c1	Tb PYK inh 2.8µM, RE007 growth inh inconclusive
O=C(Nc1ccc(F)cc1F)c1cc(CN2CCOCC2)on1	none (no result: NS1 function inh, RE007 growth inh, LmPK inhibitor)
Cc1cccc(OCc2n[nH]c(=S)n2C2CCCCC2)c1	Tb PYK inh 13µM, LmPK inhibitor 18µM
c1ccc(-c2nnc(NC3=NCCC3)o2)cc1	LmPK inhibitor 20µM
O=c1ccn([C@@H]2O[C@H](COP(=O)(O)OP(=O)(O)O)[C@@H](O)[C@H]2O)c(=O)[nH]1	none (no result: Tb PYK inh, RE007 growth inh, LmPK inhibitor)
CCOC(=O)Cn1cccc1-c1nc(-c2ccc(OC)cc2)c(-c2ccc(OC)cc2)s1	none (no result: NS1 function inh, RE007 growth inh, LmPK inhibitor)
O=C(Nc1ccc2ccccc2c1)c1onc2c1CCCC2	RE007 growth inh 3.5µM
COc1cc(/C=C/C(=O)c2ccc([N+](=O)[O-])o2)ccc1O	RE007 growth inh 13µM (no result: NS1 function inh, LmPK inhibitor)
Cc1ccccc1NC(=O)c1onc2c1CCCC2	RE007 growth inh 5µM, LmPK inhibitor 13µM
CC(=O)N1N=C(c2ccccc2)OC1c1ccc([N+](=O)[O-])s1 (stereo unspecified)	RE007 growth inh 35µM (no result: NS1 function inh)
c1ccc(OCc2nc3ccccc3[nH]2)cc1	LmPK inhibitor 11µM
CN(C)CC(C(=O)c1ccccc1)c1ccccc1 (stereo unspecified)	RE007 growth inh 40µM
Cc1ccc(N2C(=O)NC(=O)/C(=C/C=C/c3ccco3)C2=O)cc1	none
O=c1/c(=C\c2cc([N+](=O)[O-])cc([N+](=O)[O-])c2O)sc2nc3ccccc3n12	Tb PYK inh 28µM (no result: NS1 function inh)
CCN1CCN(CCCNC(=O)Cn2c(-c3cccs3)cc3cc(F)ccc32)CC1	none (no result: NS1 function inh, RE007 growth inh, LmPK inhibitor)
O=C(CSc1nc2ccccc2c(=O)n1-c1ccccc1)N1CCc2ccccc2C1	none
CC(=O)OC[C@]12CCC(C)=C[C@H]1O[C@@H]1[C@H](O)[C@@H](OC(C)=O)[C@@]2(C)[C@]12CO2	RE007 growth inh 3.2µM
Cn1c(=O)c(C(=O)COC(=O)c2cc(-c3ccco3)nc3ccccc23)c(N)n(Cc2ccccc2)c1=O	NS1 function inh 8.9µM (no result: Tb PYK inh, RE007 growth inh)
CCCn1c2ccccc2c2cnn(CC(=O)N(CCCOC(C)C)Cc3ccco3)c(=O)c21	none (no result: NS1 function inh, RE007 growth inh, LmPK inhibitor)
Cc1cccc(NC(=O)c2onc3c2CCCC3)c1C	RE007 growth inh 4µM, LmPK inhibitor inconclusive
O=C(Nc1ccccc1C(=O)NC1CCCCC1)c1ccco1	none
Cc1cccc(NC(=O)c2onc3c2CCCC3)n1	Tb PYK inh inconclusive, RE007 growth inh 22µM, LmPK inhibitor 13µM
CC(C)COC(=O)NCC12C=CC(O1)C1C(=O)N(c3ccc(Cl)cc3)C(=O)C12 (stereo unspecified)	RE007 growth inh 1.6µM
Nc1nonc1C(=O)NCCN=Cc1cc(Cc2ccccc2)cc(Br)c1O	RE007 growth inh 16µM
Cc1ccc2nc(NC(=O)c3ccc(S(=O)(=O)N4CCC(C)CC4)cc3)sc2c1	none (no result: NS1 function inh, RE007 growth inh, LmPK inhibitor)
CCc1ccccc1N1CC23C=CC(O2)C(C(=O)OCC(C)C)C3C1=O (stereo unspecified)	none
Cc1ccc(C)c(NC(=O)CN2C(=O)CCc3ccccc32)c1	none (no result: NS1 function inh, RE007 growth inh, LmPK inhibitor)
CCN1/C(=C(\O)c2ccccc2)C(=O)c2ccccc2S1(=O)=O	RE007 growth inh 40µM
